The list is not random: actives were taken first. Their share in the collection is about 7.6%.
NS3h inh CB = blocks HCV NS3 helicase binding to DNA; NS3h Cy5-dT15 DNA binding, fluorescence polarization; inhibition, % at 100 µM; hit rate 1.6% among 16,000; AID 687043;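 active means inhibition above the average over every tested compound plus 3 SD, cut at about 40% in these data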
Cy5 interf NS3h = enhances or quenches Cy5 fluorescence in NS3h assay; Cy5-dT15 DNA with NS3h, fluorescence interference; actives lie on both sides; signal over control mean, under 1 quenches; fluorescence interference ratio at 100 µM; hit rate 6% among 16,000;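 active means compound fluorescence over control fluorescence at most 0.8, a quencher, or at least a set upper limit, an enhancer; inactive means ratio between 0.8 and the set upper limit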
HCV NS3h conf = hepatitis C NS3 helicase inhibition, confirmation. NS3h binding to Cy5-dT15 DNA, fluorescence polarization. shares compounds with NS3h inh CB. hit rate 20% among 240. inhibition, % at 100 µM;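 active means percent inhibition of 50% or more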
SSB FP counter = disrupts E. coli SSB binding to DNA in counter-screen. inhibition, % at 100 µM. AID 720486. shares compounds with NS3h inh CB. E. coli SSB binding Cy5-dT15, fluorescence polarization. hit rate 40% among 240;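 active means inhibition of at least 50%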;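 further: displacers lower Cy5 polarization so higher inhibition means more SSB displaced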
Target sequence (P0AGE0 whole entry, looked up): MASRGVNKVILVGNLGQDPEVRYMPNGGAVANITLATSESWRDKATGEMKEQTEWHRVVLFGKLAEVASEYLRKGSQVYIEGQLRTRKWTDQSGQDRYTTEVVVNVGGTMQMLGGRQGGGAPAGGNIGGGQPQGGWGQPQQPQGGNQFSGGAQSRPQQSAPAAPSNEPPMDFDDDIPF
Cy5 SSB interf = enhances or quenches Cy5-DNA fluorescence with E. coli SSB; shares compounds with NS3h inh CB; Cy5-dT15/E. coli SSB fluorescence interference; actives lie on both sides; fluorescence interference ratio at 100 µM; hit rate 8% among 240; AID 720487;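 active means fluorescence interference ratio at or above 1.2, signal boosting, or at or below 0.8, signal quenching; inactive means ratio between 0.8 and 1.2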;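 further: ratio of compound well signal to mean negative control signal so 1 means no effect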
Cy5 fluor confirm = Cy5 fluorescence interference, confirmation counter-screen; hit rate 44% among 240; shares compounds with NS3h inh CB; Cy5-dT15 DNA/NS3h fluorescence interference counterscreen; fluorescence interference ratio at 100 µM, hits read low; AID 720489;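 active means fluorescence interference ratio at or below 0.8 quencher or at or above a set limitenhancer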;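 further: ratio of compound fluorescence to mean of negative controls so 1 means no interference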
Numbers without * were called inactive; / = not tested or not shown.

SMILES | NS3h inh CB | Cy5 interf NS3h | HCV NS3h conf | SSB FP counter | Cy5 SSB interf | Cy5 fluor confirm
CS(=O)(=O)N1CCN(C(=O)COc2ccccc2)CC1 | 5 | 1.1 | / | / | / | /
CC(=O)NS(=O)(=O)c1ccc(NS(=O)(=O)c2ccc(C)cc2)cc1 | -1 | 0.98 | / | / | / | /
Cn1cnc2cc(Nc3nnc(-c4ccccc4)c4ccccc34)ccc21 | -4 | 1 | / | / | / | /
CCc1ccc(N2C(=O)NC(=O)/C(=C\c3ccc(N4CCOCC4)o3)C2=O)cc1 | -6 | 0.96 | / | / | / | /
O=C(NCCCN1CCOCC1)/C(=C/c1ccc(-c2cccc([N+](=O)[O-])c2)o1)NC(=O)c1ccccc1 | 5 | 0.87 | / | / | / | /
O=C1NC(=Nc2cccnc2)S/C1=C/C=C/c1ccccc1 | 16 | 1.1 | / | / | / | /
Cc1ccc(C)n1-c1ccc(OCC(=O)O)cc1 | 82* | 1.4* | 78* | 95* | 0.92 | 0.83
CN(C)c1ccc(/C=C(\NC(=O)c2ccccc2)C(=O)N/N=C\c2cc(O)ccc2[N+](=O)[O-])cc1 | 45* | 0.65* | 25 | 76* | 0.79* | 0.73*
COC(=O)CC(C(=O)OC)C(C(=O)OC)C(=O)OC (stereo not drawn) | -5 | 1 | / | / | / | /
COC(=O)Nc1sc2c(c1C(N)=O)CCC(C(C)(C)C)C2 (stereo not drawn) | 1 | 0.99 | / | / | / | /
COc1ccc(NS(=O)(=O)c2ccc(Cl)cc2)cc1Cl | 15 | 1.1 | / | / | / | /
O=C1C=CC(=O)N1c1ccc([N+](=O)[O-])cc1Br | 88* | 0.92 | 62* | 0 | 0.94 | 0.76*
O=C1NC(=O)N(c2ccc(Cl)cc2)C(=O)/C1=C/c1ccc(O)c(Cl)c1 | 74* | 1 | 21 | 34 | 0.97 | 0.86
O=C(NC(=S)Nc1ccc2oc(-c3ccc(Cl)c(Cl)c3)nc2c1)c1ccccc1 | 102* | 1.2* | 17 | 38 | 0.97 | 0.8*
Cc1ccc(N2C(=O)C=CC2=O)cc1[N+](=O)[O-] | 75* | 0.96 | 61* | 9 | 0.94 | 0.94
CCOc1ccc(C(=O)COC(=O)c2ccc(C)cc2)cc1 | 8 | 0.98 | / | / | / | /
COc1cc(/C=C2\C(=O)NC(=O)N(c3cc(C)cc(C)c3)C2=O)cc(OC)c1O | 8 | 1.1 | / | / | / | /
Cc1cc(C(c2ccc(F)cc2)c2cc(C)c(NC(=O)c3ccccc3)c(C)c2)cc(C)c1NC(=O)c1ccccc1 | 8 | 0.92 | / | / | / | /
O=C1NC(=O)N(c2ccc(Cl)cc2)C(=O)/C1=C/c1cc(I)c(O)c([N+](=O)[O-])c1 | 78* | 1 | 43 | 92* | 0.92 | 0.96
O=C(/C=C/c1ccc(F)cc1)Nc1ccccc1Br | 8 | 0.95 | / | / | / | /
Nc1c(Cl)cc(N2C(=O)C=CC2=O)cc1Cl | 54* | 0.96 | 62* | 15 | 0.9 | 0.88
CC(C)(C)OC(=O)N1N=C(c2ccccc2)CC1(O)C(F)(F)F (stereo not drawn) | -1 | 0.95 | / | / | / | /
CCCC(=O)NC(c1ccc(C)cc1)c1c(OC(C)=O)ccc2ccccc12 (stereo not drawn) | 12 | 0.96 | / | / | / | /
CCOc1ccc(C(=O)Nc2ccc(-c3cc4ccccc4oc3=O)c(C)c2)cc1Cl | -2 | 0.96 | / | / | / | /
Cc1ccc(CNC(=O)C23CC4CC(CC(C4)C2)C3)cc1 | 8 | 0.98 | / | / | / | /
SMILES | NS3h inh CB | Cy5 interf NS3h | HCV NS3h conf | SSB FP counter | Cy5 SSB interf | Cy5 fluor confirm
Cc1ccc(N2C(=O)C=CC2=O)c(Br)c1 | 76* | 1 | 62* | 7 | 0.94 | 0.96
O=C(/C=C/c1ccc(-c2ccc(Cl)cc2)o1)c1ccco1 | 10 | 0.99 | / | / | / | /
O=C1NC(=O)N(c2ccc(Cl)cc2)C(=O)/C1=C\c1cccc(O)c1 | -2 | 0.99 | / | / | / | /
Cc1ccc(NC(=S)NC2CCCCC2)cc1 | 5 | 0.95 | / | / | / | /
COc1ccc(N2C(=O)/C(=C\c3ccsc3)SC2=S)cc1 | 15 | 1 | / | / | / | /
CC1=C/C(=N/N=C2\NC(=O)C(CC(=O)Nc3ccc(C(=O)O)cc3)S2)CC(C)(C)C1 (stereo not drawn) | 89* | 1.1 | 62* | 95* | 0.89 | 0.75*
O=C1NC(=S)S/C1=C/c1ccc(-c2cccc(C(=O)O)c2)o1 | 67* | 0.98 | 62* | 99* | 0.81 | 0.79*
Cc1ccc(Cl)cc1N(Cc1ccc(C(N)=O)cc1)S(=O)(=O)c1ccccc1 | 7 | 1 | / | / | / | /
Cn1cnc([N+](=O)[O-])c1Sc1nccc(Nc2ccccc2)c1C#N | 16 | 1.2 | / | / | / | /
O=C(Nc1nc(-c2ccc(Cl)cc2)cs1)c1cccs1 | 40 | 1.2 | 27 | 19 | 0.97 | 0.77*
O=C(Nc1ccc(Nc2ccccc2)cc1)c1ccccc1[N+](=O)[O-] | 11 | 0.89 | / | / | / | /
COc1cc(NC(=O)c2ccc([N+](=O)[O-])cc2)ccc1NC(=O)c1cc2ccccc2o1 | 4 | 1.1 | / | / | / | /
COC(=O)c1cccc(NC(=O)c2ccc[n+]([O-])c2)c1 | 4 | 1.1 | / | / | / | /
CCOc1ccc2ccccc2c1C=C1C(=O)NC(=S)NC1=O | 44* | 0.89 | 19 | 39 | 0.94 | 0.97
O=c1oc2ccccc2c(O)c1C=C1C=Nc2ccccc21 | 46* | 1 | 31 | 39 | 0.91 | 0.96
CC(NC(=O)c1ccc(C(=O)O)cc1C(=O)O)c1ccccc1 (stereo not drawn) | 2 | 1 | / | / | / | /
Cc1cc(C(=O)Nc2cccc(C)c2C)ccc1[N+](=O)[O-] | -5 | 1 | / | / | / | /
Cc1ccc(NC(=O)C(=O)NCCN2CCN(S(C)(=O)=O)CC2)cc1 | 9 | 0.96 | / | / | / | /
CCOc1ccc(N2C(=O)NC(=O)/C(=C/C=C/c3ccco3)C2=O)cc1 | 33 | 1 | / | / | / | /
COc1nsnc1NS(=O)(=O)c1ccc(NC(=S)NC(=O)c2sc3cc(F)ccc3c2Cl)cc1 | 94* | 1 | 38 | 5 | 1 | 0.76*
COc1ccc(N(CC(=O)Nc2ccc(C)cc2C)S(=O)(=O)c2ccc(C)cc2)cc1 | 13 | 0.98 | / | / | / | /
O=c1/c(=C/c2ccccc2OS(=O)(=O)c2ccccc2[N+](=O)[O-])sc2nc3ccccc3n12 | -3 | 0.9 | / | / | / | /
CCN(CC)c1ccc(/C=C/c2[nH]c(=O)[nH]c(=O)c2[N+](=O)[O-])c(OC)c1 | 54* | 0.92 | 9 | 19 | 0.87 | 0.87
CCOc1ccc(NC(=S)NC(NC(=O)c2ccc(Cl)cc2Cl)C(Cl)(Cl)Cl)cc1 (stereo not drawn) | 6 | 1 | / | / | / | /
O=C1C(=O)N(c2nncs2)C(c2ccc(Cl)cc2)C1=C(O)c1ccc(F)cc1 (stereo not drawn) | 8 | 0.96 | / | / | / | /
O=C1C(=O)N(c2nc3ccccc3s2)C(c2ccccc2Cl)C1=C(O)c1ccccc1 (stereo not drawn) | 39 | 1 | -4 | -2 | 1 | 0.76*
O=C(Nc1ccc2c(c1)oc1ccccc12)c1cccs1 | 8 | 0.96 | / | / | / | /
O=C(Nc1nccs1)c1cccc(NC(=O)c2cccs2)c1 | 32 | 0.71* | / | / | / | /
O=C(NCCN1CCOCC1)c1cnn2c1NC(c1ccco1)CC2C(F)(F)F (stereo not drawn) | 0 | 1 | / | / | / | /
Nc1ccc(C(=O)Nc2cccc3ccccc23)cc1 | 14 | 1.1 | / | / | / | /

Screens: PubChem, Milwaukee Institute for Drug Discovery
